aSyn UTR act – Activators via SNCA 5'UTR binding, MLPCN; actives 7.1% (n = 300,000); activity score, % (tested at 7.5 µM), hits read low; alpha-synuclein 5'UTR reporter, activators screen; in the data active = activity score below about -60%
Starred values were filed as active, the others as inactive. A selection follows.

SMILES | aSyn UTR act
CCC(C)C(=O)N[C@@H](c1ccccc1)[C@@H](O)C(=O)O[C@H]1C[C@@]2(O)[C@@H](OC(=O)c3ccccc3)C3[C@](C)(C(=O)[C@H](OC(C)=O)C(=C1C)C2(C)C)[C@@H](O)C[C@H]1OC[C@@]31OC(C)=O (stereo partly drawn) | 103.3
CC(=O)O[C@@]12CO[C@@H]1C[C@@H](O)[C@@]1(C)C(=O)[C@H](O)C3=C(C)[C@@H](OC(=O)[C@H](O)[C@@H](NC(=O)c4ccccc4)c4ccccc4)C[C@@](O)([C@@H](OC(=O)c4ccccc4)C12)C3(C)C (stereo partly drawn) | 113.4
COc1cccc(OCc2cc(C(=O)N3C[C@H]4C[C@@H](C3)c3cccc(=O)n3C4)no2)c1 | -173.8*
CC(Cc1ccccc1)NC(=O)c1ccc(N)cc1 (stereo not drawn) | -110.4*
C[C@]12CCC3C(CCC4=CC(O)CC[C@@]43/C=N/O)C1(O)CCC2C1=CC(=O)OC1 (stereo partly drawn) | 113.0
Cc1c2ccncc2c(C)c2c1[nH]c1ccccc12 | 114.1
CCCCCCCCCCCCCCCC[N+](C)(C)C | 97.6
C[C@@H]1O[C@@H](O[C@H]2C[C@@H](O)[C@]3(CO)[C@H]4[C@H](O)C[C@]5(C)[C@@H](C6=CC(=O)OC6)CC[C@]5(O)[C@@H]4CC[C@]3(O)C2)[C@H](O)[C@H](O)[C@H]1O | 114.2
O=[N+]([O-])c1ccccc1CNCCc1ccc(F)cc1 | -111.4*
CC(=O)O[C@@H]1/C=C/[C@](C)(O)C[C@@H](C)C/C=C/[C@H]2[C@@H]3O[C@]3(C)[C@@H](C)[C@H]3[C@H](Cc4ccccc4)NC(=O)[C@@]312 | 113.8
CC(C)c1ccc(N2C(=O)NC(=O)/C(=C/C=C/c3ccco3)C2=O)cc1 | -129.5*
Cc1ccc(-c2cc(-c3ccccc3)cc(-c3ccccc3)[n+]2-c2ccccc2)cc1 | 84.5
O=C1NC(=O)N(Cc2ccc(F)cc2)C(=O)/C1=C\C=C\c1ccco1 | -269.8*
O=C1NC(=O)N(c2ccccc2)C(=O)/C1=C\C=C\c1ccccc1 | -118.6*
O=c1[nH]c(=S)[nH]c(O)c1N=Nc1ccc(OC(F)F)cc1 | -92.0*
CC(Cc1ccccc1)NC(=O)NC(C)Cc1ccccc1 (stereo not drawn) | -133.8*
CC(=O)c1ccc(-c2ccccc2)cc1 | -80.9*
Cc1ccc(N2C(=O)NC(=O)/C(=C/C=C/c3ccco3)C2=O)cc1 | -76.4*
CCC(=O)N1CC(=O)Nc2ccc(Br)cc2C1c1ccccc1 (stereo not drawn) | -70.5*
COc1cc2c(c(OC)c1OC)-c1ccc(O)cc1[C@@H](NC(C)=O)CC2 | 60.8
CC(=O)c1ccc(OC(=O)N(C)c2ccccc2)cc1 | -66.3*
O=c1c2ccccc2nc(/C=C/c2ccc([N+](=O)[O-])o2)n1-c1ccc(O)cc1 | 100.5
O=C(NC1(C(F)(F)F)Oc2ccc(Cl)cc2O1)N1CCC2(CC1)OCCO2 (stereo not drawn) | -72.7*
Cc1cccc(-n2c(/C=C/c3ccc([N+](=O)[O-])o3)nc3ccccc3c2=O)c1 | -211.5*
CN(C)C(=O)Oc1ccc2c(c1)O/C(=C\c1ccc(Cl)cc1)C2=O | -86.6*
SMILES | aSyn UTR act
Cc1cc(C(=O)CS(=O)c2ccc(F)cc2)cc(C)c1OC(=O)N(C)C (stereo not drawn) | -68.4*
CC(Cc1ccccc1)N1Cc2ccccc2C1 (stereo not drawn) | -65.1*
Cn1c(NN=O)nc2ccccc21 | 68.9
Cc1cc(C)cc(N2C(=O)NC(=O)/C(=C\C=C\c3ccco3)C2=O)c1 | -116.3*
CC/C=C/CC(=O)N[C@@H](c1ccccc1)[C@@H](O)C(=O)O[C@H]1C[C@@]2(O)[C@@H](OC(=O)c3ccccc3)C3[C@](C)(C(=O)[C@H](OC(C)=O)C(=C1C)C2(C)C)[C@@H](O)C[C@H]1OC[C@@]31OC(C)=O (stereo partly drawn) | 77.4
CC(C)(C)C(=O)c1cn(CC(=O)NCc2ccco2)c2ccccc12 | -142.5*
O=c1[nH]c(=S)[nH]c(O)c1N=Nc1ccc2c(c1)OCO2 | -73.9*
Fc1ccc(C(OCCN2CCN(CCCc3ccccc3)CC2)c2ccc(F)cc2)cc1 | 105.9
C=C1C(=O)O[C@@H]2C[C@@H](C)[C@H]3C=CC(=O)[C@]3(O)C[C@@H]12 | -116.6*
CN(C)C(=O)Oc1ccc2c(c1)O/C(=C\c1cccc(Cl)c1)C2=O | -72.4*
Cc1cc(C(=O)CS(=O)(=O)c2ccccc2)cc(C)c1OC(=O)N(C)C | -71.0*
CN(C)C(=O)Oc1ccc(C(=O)c2ccccc2)cc1 | -68.1*
COC(=O)C[C@]1(C(=O)OC)CN(C#N)N(c2ccc(Cl)cc2)C12c1ccccc1-c1ccccc12 | 95.8
Cc1nn(CC(C)C)c(Cl)c1C(=O)NC1CCC(C)CC1 (stereo not drawn) | -123.5*
O=C1NC(=O)C(C(CC(=O)c2ccccc2)c2ccccc2)C(=O)N1 (stereo not drawn) | -65.2*
O=C(Nc1cccc(Cl)c1)c1c(O)c2c(n(Cc3ccco3)c1=O)CCCC2 | -87.4*
